Experimental data from PubChem BioAssay (NCI).
The panel holds about 83,000 compounds, 20% with a hit somewhere; the sample as a whole holds those more often.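 Negative percent growth values reflect cell death: -40 means 40% of the cells present at the start died, and -100 means all died.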 Values without a mark were called inactive. Calls of active or inactive are those of the source. Rule for the calls: active = growth percent below 10; inactive = the rest.

Columns and labels:
Experiment in all cases: NCI-60 one-dose screen, 48 h (100 = growth as untreated, 0 = no growth, -100 = all killed)
Conditions in all cases: 10 µM unless noted
[1] = test system: NCI-H23 lung
[2] = test system: NCI-H226 lung
[3] = test system: NCI-H322M lung
[4] = test system: HOP-62 NSCLC
[5] = test system: NCI-H460 lung
[6] = test system: HOP-92 NSCLC
[7] = test system: NCI-H522 lung
[8] = test system: A549/ATCC NSCLC
[9] = test system: 786-0 renal
[10] = test system: COLO 205 colon

Compound | growth [1] | growth [2] | growth [3] | growth [4] | growth [5] | growth [6] | growth [7] | growth [8] | growth [9] | growth [10]
O=C(NNC(=O)N1c2ccccc2C=Cc2ccccc21)c1ccc2ccccc2c1 | 98.4% | 95.5% | 99% | 99.1% | 100% | 81.4% | 85.9% | 95.7% | 96.1% | 101%
Nc1nc(=O)c2ccccc2s1 | 109% | 112% | 108% | 98.2% | 115% | 94.5% | 122% | 111% | 103% | 107%
O=C1c2c(c3c4ccccc4n(CCCCCCBr)c3c3[nH]c4ccccc4c23)C(=O)N1O | -0.173% (active) | 70.5% | 14.8% | 8.33% (active) | 5.88% (active) | -13.6% (active) | -7.94% (active) | 6.36% (active) | 17.3% | 62.4%
Cc1ccc(-c2cc3nc(C(Cl)Cl)nc(-c4cccnc4)n3n2)cc1 | -32.5% (active) | 75.7% | 18.2% | -8% (active) | -10.5% (active) | -2.25% (active) | 4.51% (active) | -14.2% (active) | 69.5% | -82.6% (active)
CN(C)CCCN(c1nc(C(Cl)(Cl)Cl)ns1)c1nc(C(Cl)(Cl)Cl)ns1 | 58.9% | 53.9% | 65.5% | 48.4% | 8.42% (active) | -0.62% (active) | 39.4% | 37.5% | 42.4% | 10.2%
CC(C)(C)n1cc(-c2ccnc(NCCNS(=O)(=O)c3ccc(Cl)cc3)c2)c(-c2cccc(O)c2)n1 | 64.7% | 67.5% | 85.3% | 84.9% | 28.2% | 72% | 68% | 51.8% | 54.6% | -7.89% (active)
COc1ccc(-c2nc(/C=C3/C(=O)Nc4ccc(F)cc43)c3ccccn23)cc1 | 97.8% | 114% | 126% | 108% | 94.8% | 92.3% | 104% | 99.4% | 98.8% | 97.3%
CC(NNC(C)c1ccccc1)c1ccccc1 (stereo not given) | 103% | 98.8% | 122% | 105% | 106% | 96.4% | 93.9% | 104% | 109% | 105%
c1cc(C2=N[C@@H]3c4ccccc4C[C@@H]3O2)nc(C2=N[C@@H]3c4ccccc4C[C@@H]3O2)c1 | 98.1% | 101% | 107% | 100% | 109% | 101% | 93.1% | 104% | 98.8% | 106%
CC(C)CC1NC(C)(C)CO1 (stereo not given) | 105% | 107% | 121% | 95.9% | 107% | 98% | 89.8% | 103% | 109% | 108%
Cc1ccc(S(=O)(=O)n2cc(C(=O)C(=O)Nc3ccncc3)c3ccccc32)cc1 | 36.4% | 64.2% | 94.7% | 33.4% | 80.4% | 38.5% | 1.71% (active) | 73.5% | 29.5% | 107%
COc1ccc(-c2nc3sc(-c4cc(OC)c(OC)c(OC)c4)nn3c2/C=C2/C(=O)Nc3ccc(F)cc32)cc1 | 2.52% (active) | 110% | -59.4% (active) | 4.69% (active) | -26.6% (active) | -58.8% (active) | 8.56% (active) | -63.6% (active) | -50.3% (active) | -43.8% (active)
CC(C)c1ccc2occ(C=C3C(=O)NC(=O)NC3=O)c(=O)c2c1 | 97.5% | 106% | 116% | 101% | 102% | 63% | 88.7% | 100% | 91.6% | 117%
CC(C)(C)n1cc(-c2ccnc(NCCCNS(=O)(=O)c3ccc(C(F)(F)F)cc3)c2)c(-c2cccc(O)c2)n1 | 37.8% | 42% | 35.1% | 54.8% | -48.5% (active) | 22.7% | -13.3% (active) | 21.5% | -17.3% (active) | -59.1% (active)
CC(C)(C)Nc1c(-c2cccs2)nc2ncccn12 | 96.6% | 90.6% | 98.7% | 104% | 102% | 98.8% | 80.3% | 98.1% | 104% | 110%
CC(C)C1=CC2=C(C=O)C[C@@H]3[C@](C)(CCC[C@@]3(C)C(=O)OCC#CCN3CCCC3)[C@H]2CC1 | 62.2% | 75.7% | 96.2% | 84.9% | 76.8% | 45.9% | 59.9% | 67.4% | 75.2% | 86.5%
O=c1cc(Cc2ccc([N+](=O)[O-])cc2)[nH]c(=O)[nH]1 | 99.2% | 107% | 112% | 93.3% | 109% | 96.1% | 90.5% | 106% | 98.9% | 100%
Cc1[nH]c2ccc(F)cc2c1CCNC(=O)C1CCN(C(=O)c2ccccc2)C1 (stereo not given) | 88.6% [25 µM] | 90.2% [25 µM] | 61.8% [25 µM] | 93.3% [25 µM] | 101% [25 µM] | -0.166% [25 µM] (active) | 95.1% [25 µM] | 97.8% [25 µM] | 89.9% [25 µM] | 101% [25 µM]
COc1ccc(-c2ccc(-c3ccc(C(=N)N)s3)s2)cc1Cl | 45.4% | 79.3% | 96.8% | 70.9% | -36.5% (active) | 16.5% | 0.287% (active) | -69.8% (active) | 72.3% | -48.4% (active)
O=C(Nc1ccncc1)C(=O)c1cn(S(=O)(=O)c2ccc(Br)cc2)c2ccccc12 | 46.9% | 77.8% | 97.1% | 44.7% | 68.4% | 48.6% | 18.3% | 75.6% | 54.9% | 103%

Compound | growth [1] | growth [2] | growth [3] | growth [4] | growth [5] | growth [6] | growth [7] | growth [8] | growth [9] | growth [10]
CN(C)CC(C(=O)c1ccccc1)c1ccccc1 (stereo not given) | 58.2% | 47.4% | 106% | 43.7% | 79.5% | -0.711% (active) | -77.5% (active) | 71.4% | 74% | -48% (active)
Fc1ccc(Nc2ncnc3ccc(-c4cnc5[nH]ccc5c4)cc23)cc1Cl | 36.1% | 4.94% (active) | 19.2% | 29.1% | -58.9% (active) | -5.43% (active) | -33.3% (active) | -50.1% (active) | -44.1% (active) | 11%
Cc1cc(C(C)(C)C)ccc1S | 108% | 96.3% | 95.9% | 96.2% | 114% | 86.3% | 85.8% | 111% | 99.9% | 116%
CC(C)(C)n1cc(-c2ccnc(NCCCNS(=O)(=O)c3ccccc3)c2)c(-c2cccc(O)c2)n1 | 72.8% | 53.4% | 59.1% | 66.1% | 19.1% | 77.7% | 45% | 38% | 25.8% | 14.7%
CCCOC(=O)n1cccc1 | 99% | 104% | 135% | 94.3% | 110% | 97% | 112% | 96.8% | 98.5% | 107%
CC1CCC(C)N(C)C1 (stereo not given) | 104% | 101% | 100% | 107% | 109% | 84.4% | 104% | 103% | 94.4% | 110%
COc1ccccc1CNCCCN1C(=O)c2ccc3c4c(ccc(c24)C1=O)C(=O)N(CCCNCCCCNCCCN)C3=O | 1.96% (active) | -59.9% (active) | -4.96% (active) | -55.2% (active) | -30.2% (active) | 5.16% (active) | -41.7% (active) | -48.2% (active) | 3.83% (active) | -78.9% (active)
Cn1cc(-c2cnc3ccc(NC(=O)Nc4ccc(F)c(Br)c4)cc3n2)cn1 | 32% | 16.7% | 46.3% | 0.864% (active) | 32.4% | -15.5% (active) | 8.07% (active) | 22.5% | 38.7% | 1.03% (active)
COP(=O)(OC)/C(=N\NS(=O)(=O)c1ccc(C)cc1)c1ccccc1 | 91.5% | 89.2% | 102% | 95.5% | 101% | 106% | 126% | 104% | 94.7% | 109%
O=[N+]([O-])c1ccc(OCCCOc2ccccc2)cc1 | 102% | 113% | 101% | 96.9% | 108% | 121% | 86.3% | 92.4% | 98.7% | 118%
O=C(NCCCNc1nccc(-n2ccc3cccnc32)n1)c1c(F)cccc1F | 101% | 99.4% | 103% | 101% | 104% | 110% | 101% | 102% | 98% | 113%
Cc1ccc(-c2nc(C(Cl)Cl)n3nc(-c4ccccc4)cc3n2)cc1 | 47.3% | 88% | 83.3% | 3.61% (active) | 15.5% | -8.47% (active) | 100% | 12% | 17.8% | 6.05% (active)
CCCCN(CCCC)C(=O)CC | 102% | 104% | 117% | 119% | 108% | 96.4% | 114% | 106% | 102% | 119%
COc1cc(NC(N)=NCCC(C)(C)c2ccc(C(F)(F)F)cc2)ncc1C#N | 6.42% (active) | 55.5% | 36.1% | 54.5% | 6.06% (active) | -3.76% (active) | 16.8% | 27.2% | 36% | -83.6% (active)
CCn1c2ccccc2c2cc(NC(=O)Nc3ccc([N+](=O)[O-])cc3C)ccc21 | 41.5% | 74.9% | 77.8% | 49.4% | 19.5% | 57.9% | 9.7% (active) | 31.5% | 38.9% | 29.9%
Clc1cc(Cl)cc(-c2ccc(-c3ccc(/C=N/NC4=NCCN4)cc3)s2)c1 | 39.1% | 85.1% | 98.3% | 71% | 4.5% (active) | 38.9% | 71.4% | -22.4% (active) | 75.8% | -17.1% (active)
COc1ccc(-c2c(-c3cc(OC)c4c(c3)OCO4)noc2N)cc1 | 40.6% | 22.8% | 51.1% | 10.3% | 4.43% (active) | 35.4% | 4.5% (active) | 13.3% | 14.5% | -88.9% (active)
C=C1C(=O)O[C@@H]2[C@@H]3O[C@@](C)(CC/C=C(\C)CCC[C@@H]2C)[C@H](O)C[C@@H]13 | 81.6% | 65.7% | 97.3% | 81.2% | 89.8% | 1.79% (active) | -16.5% (active) | 95.3% | 79.1% | 47.1%
CCN(CC)CCOc1ccc(Cl)c(C)c1 | 91.6% | 104% | 103% | 104% | 106% | 85.7% | 92.4% | 96.5% | 99.6% | 103%
